Screens as filed in PubChem.
CYP2C19 act: cytochrome P450 2C19 (human) activation; P33261; recombinant CYP2C19, luciferin-H EGE luminescence; hits give high values; 0 = fully inhibited enzyme, 1 = untreated enzyme; activation factor at 5 µM; 96,000 tested, under 10 active; AID 1025;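 active = activation factor of at least 2 at 5 µM in the primary screen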
Cav32 inh: blocks human Cav3.2 T-type calcium channel. Cav3.2-expressing cells, Fluo-4 calcium fluorescence FDSS; hits give low values. O95180. hit rate 4% among 100,000. B-score at 10 µM;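 active = single-dose well whose peak fluorescence ratio is a statistical outlier from its plate by either plate-standardised score or position-corrected B-score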
CYP2C19 inh: inhibitors of human CYP2C19; P33261; inhibition, % at 5 µM; hit rate 21% among 96,000; CYP2C19 Supersomes, luciferin-H EGE luminescence, 30 min;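 active = CYP2C19 inhibition above a set limit at 5 µM in the primary screen, cut at about 50% in these data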
CYP2C9 act: activators of human CYP2C9 | hit rate 1.4% among 96,000 | activation factor at 5 µM | recombinant CYP2C9, luciferin-H conversion, luminescence; hits give high values; factor 1 = untreated enzyme, 0 = blocked;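 active = activation factor of 2 or more for CYP2C9 at a 5 µM dose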
Target sequence (P11712 whole entry, looked up): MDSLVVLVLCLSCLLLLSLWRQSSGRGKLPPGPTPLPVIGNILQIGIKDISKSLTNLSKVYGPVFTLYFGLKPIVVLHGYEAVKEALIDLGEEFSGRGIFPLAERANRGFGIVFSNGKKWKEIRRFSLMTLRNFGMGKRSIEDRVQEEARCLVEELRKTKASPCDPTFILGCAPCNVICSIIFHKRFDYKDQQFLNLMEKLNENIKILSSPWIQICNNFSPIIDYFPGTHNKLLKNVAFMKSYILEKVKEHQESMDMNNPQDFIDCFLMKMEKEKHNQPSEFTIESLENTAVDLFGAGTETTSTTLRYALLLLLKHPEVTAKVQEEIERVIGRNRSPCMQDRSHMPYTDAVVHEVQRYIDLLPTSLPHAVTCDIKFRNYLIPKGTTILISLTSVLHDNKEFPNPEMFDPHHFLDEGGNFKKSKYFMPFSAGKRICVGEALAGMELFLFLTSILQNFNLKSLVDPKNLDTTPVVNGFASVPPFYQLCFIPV
CYP2C9 inh: blocks human cytochrome P450 2C9; P11712; CYP2C9 Supersomes, luciferin-H conversion, luminescence; inhibition, % at 5 µM; hit rate 20% among 96,000; AID 777;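 active = blocking of liver enzyme CYP2C9 beyond about 50% at 5 µM, limit read from the data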
Large screens that a line does not name were inactive. A selection: hits, their analogues and other compounds. The true share with any hit is near 27%.

Cc1cc(C(=O)N2CCN(Cc3ccc4c(c3)OCO4)CC2)on1	none (no result: CYP2C19 act, CYP2C19 inh, CYP2C9 act, CYP2C9 inh)
Cc1nc(NC(=O)c2ccccc2)sc1C1(C)CC(c2c(Cl)cccc2Cl)=NO1 (stereo not given)	none (no result: CYP2C19 act, CYP2C19 inh, CYP2C9 act, CYP2C9 inh)
Cc1c(Cl)cccc1NC(=S)N1CCN(Cc2ccccc2)CC1	none
CCCCC(=O)NC(Nc1nc(C2CC2)cs1)(C(=O)OCC)C(F)(F)F (stereo not given)	CYP2C19 inh 63
CCc1ccccc1NC(=O)CSc1nc(-c2ccccc2)nn1C(=O)c1cccc([N+](=O)[O-])c1	CYP2C19 inh 76, CYP2C9 inh 74
COc1ccc(S(=O)(=O)N2CCN(c3ccc(C)cc3C)CC2)cc1OC	Cav32 inh -6, CYP2C9 inh 52
COc1ccc(CCNC(=O)COc2ccc(-c3ccc(C)cc3)cc2)cc1OC	CYP2C9 inh 74
CCOCCCNC(=O)C1CCN(C(=O)Nc2ccc(Cl)cc2)CC1	none
CC(C)Cn1c2c(c(O)c(C(=O)Nc3ccc(F)cc3)c1=O)CCCC2	none
Cn1c(=O)[nH]c(=O)c2c1nc(N(CCO)Cc1ccccc1)n2CCCc1ccccc1	CYP2C9 inh 65.0 (no result: Cav32 inh)
COc1cccc(NCc2cc3c(C(C)(C)C)nn(-c4ccccc4)c3[nH]c2=O)c1	CYP2C9 inh 82
Cc1ccc(S(=O)(=O)N(CC(=O)N/N=C/c2cccc(Cl)c2)c2cccc3cccnc23)cc1	none (no result: Cav32 inh)
Cc1ccc(CN2C(=O)CCC2C(=O)NCCCN2CCCC(C)C2)cc1 (stereo not given)	none
COc1ccc(N(CC(=O)NCc2ccccc2OC)S(=O)(=O)c2c(C)nn(C)c2C)cc1	CYP2C19 inh 66, CYP2C9 inh 94
Cc1ccc(CS/C(Nc2ccccc2C)=C(\C#N)C(=O)NCc2ccco2)c(C)c1	CYP2C19 inh 51
O=C(NC(=S)Nc1ccccc1)c1csnn1	none
Cc1ccc(C)c(CN2C(=O)C3CCCN3c3ccc(S(=O)(=O)N4CCOCC4)cc32)c1 (stereo not given)	none (no result: CYP2C19 act, CYP2C19 inh, CYP2C9 act, CYP2C9 inh)
Cc1cc(C(F)(F)F)n(-c2nc(C(=O)N/N=C/c3ccc(F)cc3)cs2)n1	CYP2C9 inh 55
Cc1cc(NC(=O)Nc2cccc(C(F)(F)F)c2)no1	none
Cc1cnc(NC(=O)CSc2nnc(CNc3ccc(F)cc3)n2CC2CCCO2)s1 (stereo not given)	none (no result: Cav32 inh)
CC1Cc2ccccc2N1C(=O)CSc1nnnn1C(C)C (stereo not given)	CYP2C9 inh 51.7
O=c1[nH]n(CC2COC3(CCCCC3)O2)c(=O)c2ccccc12 (stereo not given)	CYP2C19 inh 76
COC(=O)c1ccc(Oc2ccc(C(C)(C)C)cc2)c([N+](=O)[O-])c1	CYP2C9 inh 60 (no result: Cav32 inh)
COc1ccc(OC)c(NC(=O)CN2C(=O)NC3(CCOc4ccccc43)C2=O)c1 (stereo not given)	CYP2C19 inh 57
CCn1c(SCC(=O)Nc2nccs2)nnc1-c1ccc(S(=O)(=O)N2CCCCC2)cc1	none
CCOC(=O)CCn1nc(-c2ccccc2)cc1N	CYP2C19 inh 66
CC(C)c1nc(-c2c(N)n(C)c(=O)n(C)c2=O)sc1C(=O)C(C)(C)C	CYP2C19 inh 76
Cc1cnc(C(=O)OCC(=O)NC(C)C)cn1	none
O=C(NCCC1=CCCCC1)C1CCCN(c2nc3ccccc3o2)C1 (stereo not given)	CYP2C9 inh 51
COc1cccc(/C=N/NC(=O)c2ccc(-c3ccccc3)cc2)c1O	none
COc1ccc(N2CCN(C(=N)/C(C(C)=O)=C(\C)O)CC2)cc1	none
CCCCCCCC(=O)N/N=C(\C)c1cccnc1	none (no result: CYP2C19 act, CYP2C19 inh, CYP2C9 act, CYP2C9 inh)
Cc1ccccc1NC(=O)C1CCCN1C(=O)NC1CCCCC1 (stereo not given)	none
CC(NC(=O)Cc1cccs1)c1ccncc1 (stereo not given)	CYP2C19 inh 64, CYP2C9 inh 66
N#Cc1nc(COc2ccc(F)cc2)oc1N1CCC(Cc2ccccc2)CC1	CYP2C9 inh 70 (no result: Cav32 inh)
Brc1ccc(-c2nnc(-c3ccco3)o2)cc1	none (no result: Cav32 inh)
N#C/C(=C\N1CCOCC1)c1ccccc1	CYP2C19 inh 57
CCC(C)(NC(=O)c1ccc(=O)[nH]c1)C(=O)NC1CCCC1 (stereo not given)	none
O=C(NCC(=O)N(Cc1cccs1)C(C(=O)NC1CCCCC1)c1ccco1)c1ccco1 (stereo not given)	none (no result: CYP2C19 act, CYP2C19 inh, CYP2C9 act, CYP2C9 inh)
Cc1cc(C)nc(Nc2nc(=O)c3ccccc3s2)n1	none
COc1ccc(N(CC(=O)N2CCc3ccccc3C2)S(C)(=O)=O)cc1	none (no result: Cav32 inh)
COc1cccc(Cn2c(-c3cccs3)noc2=O)c1	CYP2C19 inh 82
COC(=O)c1sccc1NC(=O)c1ccc(OC)c(OC)c1	none
c1ccc(CC2CCN(c3nnnn3-c3ccccc3)CC2)cc1	CYP2C19 inh 63, CYP2C9 inh 54 (no result: Cav32 inh)
